# Experimental data taken from PubChem BioAssay (NCI).
# “And” between values parts separate entries of the source, which are not always exact repeats. Identical values can stand only once. Compounds without any hit were thinned out: in the full panel of roughly 79,000, 15% have a hit. A structure can be active in one record and inactive in another. The source made the active and inactive calls. Rule as the data show it: active = growth inhibition above about 70%; inactive = the rest.
# Tests used:
# [1] = NCI Yeast Anticancer Drug Screen. Data for the rad50 strain (AID 155);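 also: 0% = growth of vehicle-only cultures of the same strain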; conditions: S. cerevisiae rad50 strain growth inhibition, stronger effect = higher value
# How it was run: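 Inhibition values express reduced yeast growth in compound-treated cultures relative to vehicle-treated controls.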
# [2] = NCI Yeast Anticancer Drug Screen. Data for the mec2-1 strain (AID 157); conditions: S. cerevisiae mec2-1 strain, stronger effect = higher value
# How it was run: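 Using mec2-1 yeast: add compound, measure growth, express inhibition versus vehicle-treated cultures.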
# [3] = NCI Yeast Anticancer Drug Screen. Data for the sgs1 mgt1 strain (AID 161);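 also: 0% = growth of cultures given vehicle only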; conditions: S. cerevisiae sgs1 mgt1 strain, stronger effect = higher value
# How it was run: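 Yeast cells carrying a defined DNA-repair defect were exposed to test compounds. Growth inhibition was measured relative to vehicle-treated controls.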
# [4] = NCI Yeast Anticancer Drug Screen. Data for the cln2 rad14 strain (AID 165);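 also: 0% = growth equal to vehicle treated cultures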; conditions: S. cerevisiae cln2 rad14 strain, stronger effect = higher value
# How it was run: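 Yeast strain cln2 rad14, bearing defects in cell cycle control and DNA repair, serves as the test system; values reflect growth inhibition compared with vehicle.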
# [5] = NCI Yeast Anticancer Drug Screen. Data for the bub3 strain (AID 167); conditions: S. cerevisiae bub3 mutant strain, stronger effect = higher value
# How it was run: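 Steps: expose the mutant yeast strain to compound; grow alongside vehicle-treated cultures; measure growth; express inhibition against the vehicle cultures.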
# [6] = NCI Yeast Anticancer Drug Screen. Data for the wt2 strain (AID 169);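 also: 0% = growth of vehicle-treated yeast cultures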; conditions: S. cerevisiae wt2 strain growth inhibition, stronger effect = higher value
# How it was run: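 Treated yeast vs. vehicle-treated yeast: growth inhibition determined.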
# [7] = NCI Yeast Anticancer Drug Screen. Data for the mlh1 rad18 strain (AID 175); conditions: S. cerevisiae mlh1 rad18 strain growth inhibition, stronger effect = higher value
# How it was run: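 Steps: expose repair-defective yeast to compound; measure growth; express inhibition against vehicle-treated controls.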
# [8] = at 5.0 µM (retest, dose inferred, filed as 0.5)
# [9] = at 50.0 µM (retest, dose inferred, filed as 5.0)
smiles,measurement,setting,value
CC(C)N1CSC(=S)N(Cc2ccccc2)C1,growth inhibition,[1]; [8],55% (inactive)
same,growth inhibition,[1]; [9],91% (active)
same,growth inhibition,[1]; at 50.0 µM,77.7% (active)
same,growth inhibition,[2]; [8],46% (inactive)
same,growth inhibition,[2]; [9],92% (active)
same,growth inhibition,[2]; at 50.0 µM,81.5% (active)
same,growth inhibition,[3]; [8],-5% (inactive)
same,growth inhibition,[3]; [9],98% (active)
same,growth inhibition,[3]; at 50.0 µM,46.3% (inactive)
same,growth inhibition,[4]; [8],56% (inactive)
same,growth inhibition,[4]; [9],92% (active)
same,growth inhibition,[4]; at 50.0 µM,19.5% (inactive)
same,growth inhibition,[5]; [8],6% (inactive)
same,growth inhibition,[5]; [9],92% (active)
same,growth inhibition,[5]; at 50.0 µM,88.2% (active)
same,growth inhibition,[6]; at 1.2 µM,0% (inactive)
same,growth inhibition,[6]; at 3.7 µM,7% (inactive)
same,growth inhibition,[6]; at 11.0 µM,23% (inactive)
same,growth inhibition,[6]; at 33.0 µM,55% (inactive)
same,growth inhibition,[6]; at 100.0 µM,67% (inactive)
same,growth inhibition,[7]; [8],30% (inactive)
same,growth inhibition,[7]; [9],66% (inactive)
same,growth inhibition,[7]; at 50.0 µM,59.5% (inactive)
COc1cccc(-c2nnc(-c3ccccc3)o2)c1,growth inhibition,[1]; [8],32% (inactive) and 33% (inactive)
same,growth inhibition,[1]; [9],36% (inactive) and 55% (inactive)
same,growth inhibition,[1]; at 50.0 µM,29.4% (inactive) and 89.1% (active)
same,growth inhibition,[2]; [8],36% (inactive) and 45% (inactive)
same,growth inhibition,[2]; [9],40% (inactive) and 55% (inactive)
same,growth inhibition,[2]; at 50.0 µM,16.4% (inactive) and 85.8% (active)
same,growth inhibition,[3]; [8],-1% (inactive) and 11% (inactive)
same,growth inhibition,[3]; [9],52% (inactive) and 99% (active)
same,growth inhibition,[3]; at 50.0 µM,33.5% (inactive) and 89.4% (active)
same,growth inhibition,[4]; [8],73% (active) and 21% (inactive)
same,growth inhibition,[4]; [9],18% (inactive) and 98% (active)
same,growth inhibition,[4]; at 50.0 µM,32.5% (inactive) and 80.2% (active)
same,growth inhibition,[5]; [8],30% (inactive) and 13% (inactive)
same,growth inhibition,[5]; [9],85% (active) and 98% (active)
same,growth inhibition,[5]; at 50.0 µM,71% (active) and 15.5% (inactive)
same,growth inhibition,[6]; at 1.2 µM,20% (inactive)
same,growth inhibition,[6]; at 3.7 µM,7% (inactive)
same,growth inhibition,[6]; at 11.0 µM,4% (inactive)
same,growth inhibition,[6]; at 33.0 µM,46% (inactive)
same,growth inhibition,[6]; at 100.0 µM,97% (active)
same,growth inhibition,[7]; [8],30% (inactive) and 34% (inactive)
same,growth inhibition,[7]; [9],44% (inactive) and 54% (inactive)
same,growth inhibition,[7]; at 50.0 µM,16.9% (inactive) and 84.1% (active)
COc1ccc(Cc2ccc(O)cc2)cc1,growth inhibition,[1]; [8],41% (inactive)
same,growth inhibition,[1]; [9],79% (active)
same,growth inhibition,[1]; at 50.0 µM,33.3% (inactive)
same,growth inhibition,[2]; [8],40% (inactive)
same,growth inhibition,[2]; [9],88% (active)
same,growth inhibition,[2]; at 50.0 µM,27.8% (inactive)
same,growth inhibition,[3]; [8],-9% (inactive)
same,growth inhibition,[3]; [9],47% (inactive)
same,growth inhibition,[3]; at 50.0 µM,52.8% (inactive)
same,growth inhibition,[4]; [8],42% (inactive)
same,growth inhibition,[4]; [9],8% (inactive)
same,growth inhibition,[4]; at 50.0 µM,-20.9% (inactive)
same,growth inhibition,[5]; [8],-16% (inactive)
same,growth inhibition,[5]; [9],49% (inactive)
same,growth inhibition,[5]; at 50.0 µM,30.9% (inactive)
same,growth inhibition,[6]; at 1.2 µM,-12% (inactive)
same,growth inhibition,[6]; at 3.7 µM,-8% (inactive)
same,growth inhibition,[6]; at 11.0 µM,-9% (inactive)
same,growth inhibition,[6]; at 33.0 µM,6% (inactive)
same,growth inhibition,[6]; at 100.0 µM,11% (inactive)
same,growth inhibition,[7]; [8],27% (inactive)
same,growth inhibition,[7]; [9],54% (inactive)
same,growth inhibition,[7]; at 50.0 µM,28.8% (inactive)
O=C1CCC(c2ccccc2)(C2(c3ccccc3)CCC(=O)O2)O1 (configuration not stated),growth inhibition,[1]; [8],1% (inactive)
same,growth inhibition,[1]; [9],7% (inactive)
same,growth inhibition,[1]; at 50.0 µM,17.4% (inactive) and 59.5% (inactive)
same,growth inhibition,[2]; [8],-4% (inactive)
same,growth inhibition,[2]; [9],4% (inactive)
same,growth inhibition,[2]; at 50.0 µM,4.8% (inactive) and 50.9% (inactive)
same,growth inhibition,[3]; [8],3% (inactive)
same,growth inhibition,[3]; [9],57% (inactive)
same,growth inhibition,[3]; at 50.0 µM,12.4% (inactive) and 70.5% (active)
same,growth inhibition,[4]; [8],4% (inactive)
same,growth inhibition,[4]; [9],52% (inactive)
same,growth inhibition,[4]; at 50.0 µM,4.35% (inactive) and 13.1% (inactive)
same,growth inhibition,[5]; [8],2% (inactive)
same,growth inhibition,[5]; [9],21% (inactive)
same,growth inhibition,[5]; at 50.0 µM,13.8% (inactive) and 10.7% (inactive)
Nc1cc2ccccc2c2c1ccc1ccccc12,growth inhibition,[1]; [8],-159% (inactive) and 6% (inactive)
same,growth inhibition,[1]; [9],4% (inactive) and 95% (active)
same,growth inhibition,[1]; at 50.0 µM,96.5% (active) and 89.7% (active)
same,growth inhibition,[2]; [8],-48% (inactive) and 1% (inactive)
same,growth inhibition,[2]; [9],8% (inactive) and 97% (active)
same,growth inhibition,[2]; at 50.0 µM,96.9% (active) and 94.2% (active)
same,growth inhibition,[3]; [8],-66% (inactive) and 14% (inactive)
same,growth inhibition,[3]; [9],-18% (inactive) and 64% (inactive)
same,growth inhibition,[3]; at 50.0 µM,97.8% (active) and 92.5% (active)
same,growth inhibition,[4]; [8],-56% (inactive) and -2% (inactive)
same,growth inhibition,[4]; [9],24% (inactive) and 95% (active)
same,growth inhibition,[4]; at 50.0 µM,95.3% (active) and 90.5% (active)
same,growth inhibition,[5]; [8],-64% (inactive) and -4% (inactive)
same,growth inhibition,[5]; [9],-2% (inactive) and 96% (active)
same,growth inhibition,[5]; at 50.0 µM,97.6% (active) and 91.4% (active)
CCC(C)c1ccc(O)c(C(C)CC)c1 (configuration not stated),growth inhibition,[1]; [8],40% (inactive)
same,growth inhibition,[1]; [9],98% (active)
same,growth inhibition,[1]; at 50.0 µM,58.9% (inactive)
same,growth inhibition,[2]; [8],57% (inactive)
same,growth inhibition,[2]; [9],98% (active)
same,growth inhibition,[2]; at 50.0 µM,30.3% (inactive)
same,growth inhibition,[3]; [8],-26% (inactive)
same,growth inhibition,[3]; [9],72% (active)
same,growth inhibition,[3]; at 50.0 µM,45.8% (inactive)
same,growth inhibition,[4]; [8],15% (inactive)
same,growth inhibition,[4]; [9],60% (inactive)
same,growth inhibition,[4]; at 50.0 µM,27.8% (inactive)
same,growth inhibition,[5]; [8],38% (inactive)
same,growth inhibition,[5]; [9],63% (inactive)
same,growth inhibition,[5]; at 50.0 µM,68.7% (inactive)
same,growth inhibition,[6]; at 1.2 µM,-3% (inactive)
same,growth inhibition,[6]; at 3.7 µM,-13% (inactive)
same,growth inhibition,[6]; at 11.0 µM,-11% (inactive)
same,growth inhibition,[6]; at 33.0 µM,-1% (inactive)
same,growth inhibition,[6]; at 100.0 µM,98% (active)
same,growth inhibition,[7]; [8],44% (inactive)
same,growth inhibition,[7]; [9],99% (active)
same,growth inhibition,[7]; at 50.0 µM,58.9% (inactive)
OC1CCC(O)CC1 (configuration not stated),growth inhibition,[1]; [8],-1% (inactive)
same,growth inhibition,[1]; [9],42% (inactive)
same,growth inhibition,[1]; at 50.0 µM,73.8% (active) and 21.8% (inactive)
same,growth inhibition,[2]; [8],-3% (inactive)
same,growth inhibition,[2]; [9],3% (inactive)
same,growth inhibition,[2]; at 50.0 µM,20.2% (inactive) and -13.1% (inactive)
same,growth inhibition,[3]; [8],0% (inactive)
same,growth inhibition,[3]; [9],5% (inactive)
same,growth inhibition,[3]; at 50.0 µM,70.2% (active) and -6.75% (inactive)
same,growth inhibition,[4]; [8],2% (inactive)
same,growth inhibition,[4]; [9],-3% (inactive)
same,growth inhibition,[4]; at 50.0 µM,8.65% (inactive) and -1.45% (inactive)
same,growth inhibition,[5]; [8],0% (inactive)
same,growth inhibition,[5]; [9],4% (inactive)
same,growth inhibition,[5]; at 50.0 µM,11% (inactive) and -1.95% (inactive)
